Among the data in PubChem BioAssay (EPA / NIEHS) are outcome and AC50 values, retold here.

Records with an inconclusive call do not appear. Activity calls are given as the source filed them. Rule for the calls, unless noted: active = hit-call score of the fitted dose curve at least 0.9, where 1 is the maximum; inconclusive = response in the unintended direction; inactive = score below 0.9.

Assay [1] can be described thus: CCTE_Padilla_ZF_144hpf_TERATOSCORE: (Legacy) CCTE's 144 Hour Post-fertilization zebrafish Assay Teratoscore, Padilla Lab (AID 2283679; active = hit-call score of the fitted dose curve at least 0.9, where 1 is the maximum; inactive = score below 0.9;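 for AC50: zebrafish embryos with chorions exposed by immersion from 6-8 hpf to 5 dpf with daily renewal; teratogenicity score from eye scoring of death hatching and malformations at 144 hpf; higher score means more developmental defects relative to DMSO baseline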). The gist of the method:
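Larvae scored by eye at 144 hpf for death, hatching and malformations after a day in clean Hanks'. Before that, daily-renewed exposure at 80 uM (0.4% DMSO, 26C) from roughly 6-8 hpf through 5 dpf, 4 embryos per chemical.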

Read-out in assay [2]: ABC Transporter (ABCB11), ABCB11 (gene 8647)
As to the kind of experiment: CLD_ABCB11_24hr: CellzDirect (CLD) Gene Expression Assay for ABC Transporter (ABCB11) at 24 hours (AID 2283674; active = hit-call score of the fitted dose curve at least 0.9, where 1 is the maximum; inactive = score below 0.9). The gist of the method: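 ABCB11 transcript was quantified by qNPA chemiluminescence in cultured human liver hepatocytes 24 hours after dosing. Fresh dosing solutions were applied on consecutive days, against a 0.2% DMSO vehicle. Cytotoxicity was noted by phase-contrast morphology.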

Read-out in assay [3]: Glyceraldehyde-3-phosphate dehydrogenase (Homo sapiens) (UniProt P04406)
As to the kind of experiment: CLD_GAPDH_6hr: CellzDirect (CLD) Gene Expression Assay for Baseline Control (Glyceraldehyde 3-phosphate dehydrogenase) at 6 hours (AID 2283681).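 Note: active means increased signal relative to DMSO vehicle.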 The gist of the method: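 GAPDH baseline-control readout from qNPA (S1 nuclease digestion, probe hybridization, chemiluminescence) in lysates of cultured human hepatocytes harvested 6 h post-dosing. Chemicals tested at multiple concentrations versus 0.2% DMSO vehicle; microscopy-based cytotoxicity flagged yes/no.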

Read-out in assay [4]: ABC Transporter (ABCB1), ABCB1 (gene 5243)
As to the kind of experiment: CLD_ABCB1_24hr: CellzDirect (CLD) Gene Expression Assay for ABC Transporter (ABCB1) at 24 hours (AID 2283684). Put shortly:
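ABCB1 mRNA induction versus 0.2% DMSO vehicle was read by qNPA chemiluminescence at 24 h. Cultured human hepatocytes from two donor preparations received daily fresh dosing, and phase-contrast cytotoxicity calls were annotated alongside the data.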

Read-out in assay [5]: Cytochrome P450 2B6 (Homo sapiens) (UniProt P20813)
As to the kind of experiment: CLD_CYP2B6_24hr: CellzDirect (CLD) Gene Expression Assay for xenobiotic metabolism (CYP2B6) at 24 hours (AID 2283686). The gist of the method: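 qNPA chemiluminescent measurement of mRNA at 24 hours in human primary hepatocyte cultures from two donor preparations, with daily fresh dosing and 0.2% DMSO vehicle as baseline. Morphology-based cytotoxicity flagged yes/no.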

Read-out in assay [6]: Cytochrome P450 2B6 (Homo sapiens) (UniProt P20813)
As to the kind of experiment: CLD_CYP2B6_6hr: CellzDirect (CLD) Gene Expression Assay for xenobiotic metabolism (CYP2B6) at 6 hours (AID 2283677).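 Note: actives raise CYP2B6 transcript above DMSO baseline so AC50 marks an inducer.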 The gist of the method:
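CYP2B6 transcript levels, read by chemiluminescent qNPA, were fitted for increase versus DMSO baseline; cultured human liver hepatocytes from two donor preparations were harvested 6 h after exposure to test chemicals at multiple concentrations.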

Read-out in assay [7]: HMG-CoA synthase (HMGCS2), HMGCS2 (gene 3158)
As to the kind of experiment: CLD_HMGCS2_6hr: CellzDirect (CLD) Gene Expression Assay for HMG-CoA synthase (HMGCS2) at 6 hours (AID 2283682).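 Note: actives raise HMGCS2 transcript above the 0.2% DMSO vehicle baseline.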 Put shortly: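 HMGCS2 transcript induction read by quantitative nuclease protection with chemiluminescence, 6 h after dosing of primary human hepatocytes. Baseline was 0.2% DMSO vehicle; phase-contrast morphology gave a yes/no cytotoxicity annotation.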

Read-out in assay [8]: Cytochrome P450 (CYP24A1_1), CYP24A1 (gene 1591)
As to the kind of experiment: LTEA_HepaRG_CYP24A1_1: Life Technologies and Expression Analysis (LTEA) Assay for Cytochrome P450 (CYP24A1_1) using HepaRG (AID 2283671; active = hit-call score of the fitted dose curve at least 0.9, where 1 is the maximum; inactive = score below 0.9). The conditions noted are these: mRNA level, 48 h; actives raise or lower the signal. Put shortly:
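Readout is CYP24A1 transcript level by qRT-PCR, normalized to three housekeeping genes, with gain or loss of signal fitted against 0.5% DMSO. Human HepaRG cells received compound for 48 h at up to 100 uM.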

Chain of Glyceraldehyde-3-phosphate dehydrogenase (Homo sapiens) (P04406 whole entry, looked up): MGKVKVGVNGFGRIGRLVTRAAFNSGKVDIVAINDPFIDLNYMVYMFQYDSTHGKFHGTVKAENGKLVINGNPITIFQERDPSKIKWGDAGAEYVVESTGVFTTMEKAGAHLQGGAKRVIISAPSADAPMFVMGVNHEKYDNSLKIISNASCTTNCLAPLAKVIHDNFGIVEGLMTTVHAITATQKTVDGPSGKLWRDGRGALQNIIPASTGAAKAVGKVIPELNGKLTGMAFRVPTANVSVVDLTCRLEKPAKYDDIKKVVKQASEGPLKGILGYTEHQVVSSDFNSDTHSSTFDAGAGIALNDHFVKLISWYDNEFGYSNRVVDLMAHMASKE

Take `C[C@]12CC[C@@H]3c4ccc(O)cc4C[C@@H](CCCCCCCCCS(=O)CCCC(F)(F)C(F)(F)F)[C@H]3[C@@H]1CC[C@@H]2O` (stereo partly drawn): in assay [1], the compound was classed as inactive.
As to `CCNc1nc(N)nc(Cl)n1`, the result in assay [2], in assay [1], in assay [3], in assay [4] and in assay [5] was inactive.
Consider `CCN(Cc1c(F)cccc1Cl)c1c([N+](=O)[O-])cc(C(F)(F)F)cc1[N+](=O)[O-]`, for which the AC50 (as a rule, the concentration at which the activity in the assay is half-maximal) is 0.419 µM (active) in assay [6], 0.00783 µM (active) in assay [1] and 0.365 µM (active) in assay [5].
Regarding `C#CCOC(=O)[C@@H](C)Oc1ccc(Oc2ncc(Cl)cc2F)cc1`, the compound was called inactive in assay [2], in assay [3], in assay [7] and in assay [4]. Besides, the concentration at half-maximal activity (AC50) in assay [6] was 0.000426 µM (active); in assay [1], 0.593 µM (active); in assay [5] it was 0.000411 µM (active).
Take `CCCN(CCC)c1c([N+](=O)[O-])cc(C(F)(F)F)c(N)c1[N+](=O)[O-]`: the values for the AC50 in assay [6] and in assay [5] were 0.752 µM (active) and 4.48 µM (active), respectively. Further, the result in assay [1], in assay [3] and in assay [4] was inactive.
In the case of `O=C(c1ccc(O)cc1O)c1ccc(O)cc1O`, the concentration at half-maximal activity (AC50) in assay [1] was 95.2 µM (active).
Regarding `CCCCOCCOCCOCc1cc2c(cc1CCC)OCO2`, the call in assay [8] and in assay [4] was inactive. The AC50 in assay [6] was 1.27 µM (active); in assay [1] it was 15.3 µM (active); in assay [5], 1.9 µM (active).
`CCCOC(=O)NCCCN(C)C`: the compound was classed as inactive in assay [1], in assay [3], in assay [4] and in assay [5].
Regarding `N[C@@H](Cc1cc(I)c(Oc2ccc(O)c(I)c2)c(I)c1)C(=O)O`, the AC50 in assay [1] is 0.331 µM (active).
`CCOC(=O)c1ccc(O)cc1`: the AC50 in assay [1] is 62.6 µM (active).
With `OB(O)O`, the compound was classed as inactive in assay [2], in assay [1], in assay [3] and in assay [4].
Turning to `C[C@]12C[C@H](O)[C@H]3[C@@H](CCC4=CC(=O)CC[C@@]43C)[C@@H]1CC[C@@H]2C(=O)CO`, the compound was classed as inactive in assay [1].
Consider `Cc1nn(C)c(Oc2ccccc2)c1C=NOCc1ccc(C(=O)OC(C)(C)C)cc1`, for which the AC50 in assay [2] is 36.8 µM (active); in assay [1], 0.213 µM (active); in assay [5], 20 µM (active). For the same compound, the outcome in assay [3] and in assay [4] was inactive.
With `c1ccc2[nH]c(-c3cscn3)nc2c1`, the concentration at half-maximal activity (AC50) in assay [6] was 10.2 µM (active); in assay [1], 52.8 µM (active). Moreover, the result in assay [3] and in assay [5] was inactive.
For the compound `CCSC(=O)N(CC(C)C)CC(C)C`, the concentration at half-maximal activity (AC50) in assay [6] was 3.55 µM (active). Besides, the compound was classed as inactive in assay [1], in assay [3], in assay [4] and in assay [5].
Regarding `CCN(CC)C(=O)c1cccc(C)c1`, the values for the half-maximal activity concentration (AC50) in assay [6] and in assay [5] were 2.38 µM (active) and 20 µM (active), respectively. For the same compound, the call in assay [1], in assay [7] and in assay [4] was inactive.
Turning to `CCOC(=O)[C@H](C)Oc1ccc(Oc2nc3ccc(Cl)cc3o2)cc1`, the result in assay [2] and in assay [3] was inactive.
For `CC(C)CCCCCCc1ccc(O)cc1`, the AC50 in assay [1] is 8.06 µM (active).
Consider `CCOC(=O)C(C)Oc1ccc(Oc2cnc3cc(Cl)ccc3n2)cc1` (stereo not drawn), for which the compound was classed as inactive in assay [2], in assay [6], in assay [4] and in assay [5]. The AC50 in assay [1] was 1.7 µM (active).
As for `O=C(Nc1ccc([N+](=O)[O-])cc1Cl)c1cc(Cl)ccc1O`, the AC50 in assay [1] is 1.65 µM (active). Further, the call in assay [4] and in assay [5] was inactive.
For `CCCCC(CC)COC(=O)c1ccccc1C(=O)O` (stereo not drawn), the concentration at half-maximal activity (AC50) was 4.36 µM (active) in assay [6], 0.608 µM (active) in assay [1] and 5.12 µM (active) in assay [5]. In addition, the call in assay [3], in assay [7] and in assay [4] was inactive.
For the compound `CCCCC(CC)CN1C(=O)C2C3C=CC(C3)C2C1=O` (stereo not drawn), the values for the AC50 in assay [6], in assay [1] and in assay [5] were 4.33 µM (active), 13 µM (active) and 9.04 µM (active), respectively. The result in assay [4] was inactive.
